Screens as filed in PubChem.
D1 agonist: Allosteric Agonists of the Human D1 Dopamine Receptor: qHTS; activation, % at 2 µM; 1% of 360,000 active; HEK293 T-REx D1 cells, calcium flux, agonist mode; D(1A) dopamine receptor (Homo sapiens), P21728; AID 504660, 2011; in the data active = activation above about 30%; also: 0% is about no effect
Target sequence (P21728 whole entry, looked up): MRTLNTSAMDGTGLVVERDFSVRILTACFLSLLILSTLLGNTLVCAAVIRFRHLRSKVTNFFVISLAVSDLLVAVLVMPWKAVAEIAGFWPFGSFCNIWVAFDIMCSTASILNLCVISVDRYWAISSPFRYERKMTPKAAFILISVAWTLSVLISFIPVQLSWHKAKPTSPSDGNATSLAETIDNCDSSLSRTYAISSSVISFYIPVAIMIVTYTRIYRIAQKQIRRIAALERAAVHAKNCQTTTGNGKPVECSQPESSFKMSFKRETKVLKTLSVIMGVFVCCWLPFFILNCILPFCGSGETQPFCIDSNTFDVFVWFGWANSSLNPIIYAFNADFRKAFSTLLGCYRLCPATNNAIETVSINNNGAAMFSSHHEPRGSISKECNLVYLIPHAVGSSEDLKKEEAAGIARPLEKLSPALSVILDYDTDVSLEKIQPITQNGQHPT
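Agonism was scored from calcium flux recorded over 180 s (1 read/s) after pintool compound addition, following a 10-cycle baseline. Cells were inducible force-coupled HEK293 TREx D1, plated overnight at 30 C and loaded with no-wash calcium dye.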
DRD3 agonist: qHTS of D3 Dopamine Receptor Agonist: qHTS. D3R DiscoveRx beta-arrestin cells, luminescence, 90 min. D(3) dopamine receptor (Homo sapiens), P35462. AID 652048, 2013. max activation, %. 0.58% of 410,000 active; in the data active = max activation above about 30%; also: 0% is about no effect
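Agonist mode: compounds and dopamine controls were applied to plated cells for 90 min at 37 degrees C after an overnight attachment at 1500 cells/well. Luminescent read-out followed 30 - 60 minutes at room temperature with DiscoveRx detection reagent.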
D1 PAM: Potentiators of Human D1 Dopamine Receptor: qHTS. 0.036% of 360,000 active. D(1A) dopamine receptor (Homo sapiens), P21728. HEK293 TREx D1 cells, calcium flux, dopamine EC20 potentiation. potentiation, % at 10 µM. AID 504651, 2011; in the data active = potentiation above about 30%; also: 0% is about no effect
D1 antagonist: Antagonist of Human D 1 Dopamine Receptor: qHTS | D(1A) dopamine receptor (Homo sapiens), P21728 | 3.2% of 360,000 active | AID 504652, 2011 | HEK293 TREx D1 cells, calcium flux, dopamine EC80; hits give low values | activity change, negative = inhibition, % at 10 µM; in the data active = activity change below about -30%; also: % is scaled to controls: 0 for no effect and ±100 for the full control effect
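HEK293 T-REx cells expressing inducible, force-coupled D1 receptor; no-wash Ca dye, 30–90 min RT. Cmpd → 180 s read at 1 Hz → EC80 DA → 180 s read.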
DRD3 antagonist: qHTS of D3 Dopamine Receptor Antagonist: qHTS; D(3) dopamine receptor (Homo sapiens), P35462; D3R cells, DiscoveRx beta-arrestin luminescence, antagonist mode; hits give low values; max response, negative = inhibition, %; 2.5% of 360,000 active; in the data active = max response below about -50%; inconclusive = no clear call, values can overlap the other calls; also: % is scaled to controls: 0 for no effect and ±100 for the full control effect
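Cells plated overnight at 1500 cells/well, then exposed to library compounds with dopamine controls for 90 minutes at 37 degrees C. DiscoveRx reagent added for 30–60 minutes at room temperature; luminescence read, quantitative HTS format.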
Chronic BCR inh: qHTS Assay to Find Inhibitors of Chronic Active B-Cell Receptor Signaling; 0.05% of 340,000 active; ABC-DLBCL IkBa-CBG/CBR reporter, luminescence ratio, 4 h; Potency, µM (doses to about 46.1 µM), for the others: at the highest dose activity change, negative = inhibition, actives largely listed as inhibitors; AID 493014, 2011; active = well fitted inhibition curve with a large enough effect in the signal ratio, with a control signal flat, not every such curve was filed as active; inconclusive = small, poorly fitted or top-dose-only effect, or effect the other way, or a change in a side signal; the % refers to the signal ratio;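 also: potency is read from the fitted curve at half-maximal effect; plate controls were basal doxycycline-induced cells for no effect and cells given 10 µM MG132 for full effect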
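Cell line TMD8 (human ABC DLBCL), stably expressing tet-inducible CBG68-IkBa fusion and CBR; IMDM/0.5% FBS; cpd up to 46 uM; dox induction, 4 h, 37C/5% CO2; dual luminescence; green/red ratio; MG132 control.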
Numbers without * were called inactive; ? = inconclusive; . = no result shown. The list is not random: actives were taken first. Their share in the collection is about 6%.

SMILES | D1 agonist | DRD3 agonist | D1 PAM | D1 antagonist | DRD3 antagonist | Chronic BCR inh
O=C(Nc1ccc(F)cc1)N[C@H]1CC[C@H](CCNS(=O)(=O)c2cccc(Cl)c2)O[C@@H]1CO | . | -4.0 | . | . | 7.1 | .
CCOCCCNC(=O)Cn1cc2c(n1)-c1c(oc(C(=O)N3CCCC3)c1C)CC2 | 3.8 | -7.9 | -3.6 | -32.2* | 16.5 | .
CCn1cc(C(=O)NC(C)C)c(=O)c2cc(F)c(N3CCN(C(=O)c4ccco4)CC3)cc21 | 5.0 | -5.0 | -3.5 | -31.3* | 4.8 | 8.3%
Cc1ccc(-c2nc3scc(CCNS(=O)(=O)c4c(C)noc4C)n3n2)cc1 | 32.2* | -11.4 | -1.9 | . | . | ?
O=C(Nc1ccc2nc(SCC(=O)N3CCc4ccccc43)sc2c1)c1ccc(F)cc1 | 5.4 | -3.3 | -1.1 | -0.4 | . | .
CN1CCN(S(=O)(=O)c2ccc(NC(=S)NC(=O)C3CCCC3)cc2)CC1 | 0.4 | 2.5 | -5.9 | -45.0* | -15.7 | 5.1%
O=C1c2cccc3c([N+](=O)[O-])ccc(c23)C(=O)N1c1ccc(Cl)cn1 | 3.4 | -35.8 | -8.2 | -49.5* | ? | -1.6%
OC(COc1cccc2ccccc12)CN1CCN(c2ccc(Cl)cc2)CC1 (stereo not given) | 1.4 | -7.0 | -1.4 | -15.6 | -4.2 | -2.5%
O=C(NCc1cccnc1)c1nn(-c2ccc(F)cc2)nc1CO | -0.1 | -8.0 | -1.1 | -2.2 | . | .
O=C(Cn1ncc(Cl)c(Cl)c1=O)N1CCN(Cc2ccccc2)CC1 | 2.4 | -7.2 | -4.7 | -4.6 | -63.1* | ?
COc1cccc(CN2CCN(Cc3cccc(Oc4ccccc4)c3)CC2)c1OC | 4.3 | -20.7 | 0.2 | -9.4 | -59.4* | ?
CCOC(=O)Nc1ccc2c(c1)N(CCCN(C)C)c1ccccc1CC2 | 38.1* | -10.1 | -10.2 | -3.0 | -26.0 | ?
C=C[C@@H]1c2ccccc2N(S(=O)(=O)c2ccc(C)cc2)[C@H](c2ccccc2C(F)(F)F)C1(C#N)C#N | 0.2 | 2.3 | 2.0 | 27.5 | 6.0 | 6.9%
CCc1ccc(OCCCC(=O)Nc2nccs2)cc1 | 7.7 | 0.4 | -1.4 | -30.2* | 11.1 | 0.5%
CC1(CC(=O)N/N=C/c2ccc(-c3cccc(C(F)(F)F)c3)o2)OCCO1 | 2.5 | 4.6 | -7.4 | -36.8* | 11.4 | 0.4%
COc1cccc(N/C(=N/C(=S)Nc2ccc(C)cc2C)Nc2nc(C)cc(C)n2)c1 | 8.7 | -2.5 | -4.2 | -61.3* | 1.0 | -12.4%
COc1ccc([C@H]2CC(=O)C[C@@H](CCn3cc(Cc4ccccc4)nn3)O2)cc1 | . | 6.9 | . | . | 20.1 | .
Cc1ccc2c(c1)N(Cc1ccccc1)C(=O)C(C)S2 (stereo not given) | . | -7.8 | . | . | -23.5 | .
Cc1ccc(C(=O)c2cn[nH]c2-c2cc(Cl)ccc2O)cc1 | 58.0* | -0.3 | -3.9 | -18.6 | 5.5 | -12.8%
COc1ccc(CNC(=O)C2CCC(CNS(=O)(=O)c3cccc4nsnc34)CC2)cc1 (stereo not given) | 3.4 | 0.3 | -4.2 | -45.8* | -5.3 | -8.1%
CC(CN1c2ccccc2Sc2ccccc21)N(C)C (stereo not given) | 2.7 | -79.4 | -3.0 | -8.1 | -97.5* | ?
COc1ccc(C(=O)C2CCN(CC(=O)NCc3ccccc3)CC2)cc1 | 4.6 | -27.9 | -0.7 | -5.7 | -51.6* | -8.8%
CC(=O)c1cccc(NC(=O)NCCc2c[nH]c3ccccc23)c1 | 5.2 | -5.5 | 12.7 | -11.9 | -12.1 | ?
COc1ccc2c(c1)c1c(c(=O)n(-c3ccccc3C)c(=O)n1CC(N)=O)n2C | -1.0 | -9.6 | -1.0 | 10.4 | . | .
CCn1c(N)nc2c1c(=O)n(C)c(=O)n2C | 3.3 | 1.4 | -9.8 | -0.3 | 18.2 | 4.0%
SMILES | D1 agonist | DRD3 agonist | D1 PAM | D1 antagonist | DRD3 antagonist | Chronic BCR inh
CCC(=O)OCCNc1cc(SCCC(=O)OC)c2nonc2c1[N+](=O)[O-] | 0.5 | -4.2 | 6.0 | -2.8 | -14.2 | ?
O=C(CSc1cccc[n+]1[O-])CSc1cccc[n+]1[O-] | 0.8 | -2.2 | -0.4 | -3.0 | -0.3 | ?
CC(C)(C)CC(=O)OCC(=O)[C@@]12OC(C)(C)O[C@@H]1C[C@H]1[C@@H]3CCC4=CC(=O)C=C[C@]4(C)[C@@]3(F)[C@@H](O)C[C@@]12C | . | -6.7 | . | . | . | .
Cc1ccc(-c2cc(-c3n[nH]c(=S)n3C)c3ccccc3n2)cc1 | 0.7 | -17.5 | -4.7 | -37.1* | -22.6 | 3.9%
CC1(C)CC(CC(=O)NC(=S)Nc2ccc([N+](=O)[O-])cc2)C(=O)O1 (stereo not given) | 2.1 | -13.9 | -6.8 | 1.9 | -82.7* | 6.1%
OCCC1CN(Cc2cc3c(cc2Cl)OCO3)CCN1C1CCCCC1 (stereo not given) | 2.5 | -10.8 | 4.0 | 3.8 | -12.4 | ?
Cn1nc(CC(=O)Nc2ccc3c(c2)OCCO3)c2ccccc2c1=O | 14.1 | 7.8 | -4.9 | -21.9 | 18.9 | -23.5%
Cc1cc(NCCCCO)n2c(nc3ccccc32)c1C#N | 2.2 | -0.6 | 0.8 | -6.7 | 22.7 | ?
CC(NC(=O)c1cc(-c2cccnc2)nc2ccc(Br)cc12)C1CCCO1 (stereo not given) | 0.1 | -6.6 | 2.0 | -33.7* | -2.9 | 1.5%
COC(=O)[C@]12CCCCC=C1N(Cc1ccc(Cl)cc1Cl)C(=O)[C@H](CC(=O)NCc1cccc(C(F)(F)F)c1)C2 | . | -2.4 | . | . | -10.1 | .
Cc1cc(C)c2c(c1)c(C)cc1nnc(SCc3ccccc3C#N)n12 | -2.5 | 11.5 | 1.1 | 5.0 | . | .
Cc1cc(NO)c(C(C)C)cc1N=O | 36.4* | -2.7 | -10.3 | -29.3 | -13.6 | ?
CN1/C(=C\C(=O)COC(=O)Cn2nnc(-c3ccccc3)n2)C(C)(C)c2ccccc21 | 6.3 | 8.0 | -5.0 | -35.5* | 4.1 | -12.6%
Cc1cccc(-c2nnc(NC(=O)c3cccs3)s2)c1 | 1.1 | -2.0 | 0.3 | -41.2* | ? | ?
Cc1c(-c2ccc(OCCN3CCOCC3)cc2)c(=O)oc2ccc3ccccc3c12 | . | 4.0 | . | . | 13.4 | .
CC(C)(C)CNC(CO)C12CC3CC(CC(C3)C1)C2 (stereo not given) | 3.7 | -2.9 | 3.6 | 3.6 | -54.4* | -5.4%
Cc1ccc(C(=O)Nc2nnc([C@H]3C[C@H](O)[C@@H](CO)O3)s2)cc1 | . | -14.7 | . | . | -76.5* | .
c1ccc(CN(Cc2ccccc2)Cc2nnc(-c3cc4ccccc4[nH]3)o2)cc1 | 2.3 | . | -5.5 | 31.7 | . | .
COc1ccccc1NC(=S)N(CCN1CCCCCC1)Cc1cccs1 | 6.5 | -21.9 | 8.1 | -14.0 | -57.7* | -0.9%
O=[N+]([O-])c1ccc2nc(NN=Cc3ccc(O)cc3)sc2c1 | . | -3.7 | . | . | -51.9* | .
